USP28 block – inhibitors of human USP28 deubiquitinase. purified USP28, Ub-rhodamine cleavage fluorescence, 30 min. hit rate 3% among 47,000. inhibition, % at 25 µM. Q96RU2
Target sequence (Q96RU2 whole entry, looked up): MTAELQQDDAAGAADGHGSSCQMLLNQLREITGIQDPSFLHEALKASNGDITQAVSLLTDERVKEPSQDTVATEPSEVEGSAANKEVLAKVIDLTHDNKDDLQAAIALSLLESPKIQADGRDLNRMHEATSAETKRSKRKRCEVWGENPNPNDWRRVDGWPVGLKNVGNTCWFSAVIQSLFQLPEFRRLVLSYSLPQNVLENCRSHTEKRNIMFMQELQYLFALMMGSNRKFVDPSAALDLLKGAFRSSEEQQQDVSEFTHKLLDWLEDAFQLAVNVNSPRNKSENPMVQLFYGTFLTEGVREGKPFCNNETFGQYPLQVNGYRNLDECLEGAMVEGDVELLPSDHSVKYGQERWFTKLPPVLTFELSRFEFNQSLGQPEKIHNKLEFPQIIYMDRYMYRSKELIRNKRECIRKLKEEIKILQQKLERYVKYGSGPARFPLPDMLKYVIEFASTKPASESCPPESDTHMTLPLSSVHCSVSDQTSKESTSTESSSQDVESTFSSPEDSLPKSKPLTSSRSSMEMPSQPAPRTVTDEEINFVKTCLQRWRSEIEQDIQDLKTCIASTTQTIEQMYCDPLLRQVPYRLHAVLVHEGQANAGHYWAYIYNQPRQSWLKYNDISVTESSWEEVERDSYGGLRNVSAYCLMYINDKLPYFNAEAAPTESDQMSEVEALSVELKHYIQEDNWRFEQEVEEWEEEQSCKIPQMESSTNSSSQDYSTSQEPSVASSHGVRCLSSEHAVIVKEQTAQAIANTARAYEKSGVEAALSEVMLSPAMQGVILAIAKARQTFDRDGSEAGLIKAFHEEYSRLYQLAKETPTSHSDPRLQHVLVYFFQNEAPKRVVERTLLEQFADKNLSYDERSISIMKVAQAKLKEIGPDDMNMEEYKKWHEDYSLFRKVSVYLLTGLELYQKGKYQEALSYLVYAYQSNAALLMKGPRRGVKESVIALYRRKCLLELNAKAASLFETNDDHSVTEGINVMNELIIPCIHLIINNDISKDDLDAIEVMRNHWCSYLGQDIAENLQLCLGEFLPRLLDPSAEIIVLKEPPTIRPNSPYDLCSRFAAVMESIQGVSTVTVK
USP17 inh – blocks human USP17 ubiquitin-rhodamine cleavage | hit rate 6.5% among 47,000 | AID 1645855 | purified USP17, Ub-rhodamine cleavage fluorescence, 3 h | inhibition, % at 50 µM
USP30 inh – blocks human USP30 ubiquitin-rhodamine cleavage | AID 1645860 | inhibition, % at 25 µM | purified USP30, Ub-rhodamine cleavage fluorescence | hit rate 5.3% among 47,000 | Q70CQ3
OTUD3 block – blocks human OTUD3 ubiquitin-rhodamine cleavage | Q5T2D3 | purified OTUD3, Ub-rhodamine fluorescence, 2 h | inhibition, % at 25 µM | hit rate 0.7% among 47,000 | AID 1645858
Active calls of the source: *; i = inactive; . = no result shown. The list is not random: actives were taken first. Their share in the collection is about 11%. No stated cut-off is given here; in the data, active means inhibition above about 30%; inactive means the rest.

SMILES	USP28 block	USP17 inh	USP30 inh	OTUD3 block
CCN(CC(=O)Nc1cccc(C(C)=O)c1)Cc1nc2ccccc2c(=O)[nH]1	5	9	0	12
O=C(Nc1cccc(S(=O)(=O)N2CCCC2)c1)c1ccc(OCC2CCCO2)cc1 (centres undefined)	36*	10	19	0
COCCCNc1ncc(-c2cc(C)no2)c(-c2ccco2)n1	0	-1	-1	5
O=C(COC(=O)c1ccccc1F)Nc1ccc2[nH]c(=O)[nH]c2c1	37*	18	18	0
Cc1noc(CNC(=O)C2CC(=O)N(c3ccc(F)cc3)C2)n1 (centres undefined)	-9	1	0	-5
CCN(Cc1ccccc1)C(=O)c1ccccc1NC(=O)Cn1c(C)cc(C)c(C#N)c1=O	-115	-111	i	-127
COc1ccccc1NC(=O)Cn1cc(C(=O)c2ccc(C)cc2)c(=O)c2cc(Cl)ccc21	2	61*	25	12
COC(=O)c1ccccc1NC(=O)CN1C(=O)CCc2ccccc21	-10	-16	-43	-12
O=S1(=O)CCN(Cc2c(F)cccc2F)c2c(F)nc(N3CCOCC3)c(F)c21	1	67*	3	0
NC(=O)c1ccsc1NC(=O)c1cn(-c2ccccc2)nc1-c1ccccc1	-8	-12	-22	-6
CC(=O)Nc1ccc(SC(C)C(=O)N2CCc3ccccc3C2)cc1 (centres undefined)	-5	-14	-2	-3
COc1ccc(OC)c(NC(=O)c2cc3c(CO)cnc(C)c3oc2=O)c1	13	33*	44*	1
N#Cc1ccc(Oc2nc(F)c(Cl)c3c2N(CC2CCCO2)CCS3(=O)=O)cc1 (centres undefined)	9	47*	4	1
O=C(/C=C\c1ccc2c(c1)OCO2)Nc1c2c(nn1-c1ccc(Cl)cc1)CS(=O)(=O)C2	36*	57*	47*	39*
Cc1ccc2nc(CNC(=O)c3ccccc3-c3nc(-c4ccc(F)cc4)no3)[nH]c2c1	17	78*	-20	7
CCOc1ccccc1NC(=O)N1CCCN(c2ncccc2C#N)CC1	6	6	5	10
CCOc1ccc(N2C(=O)c3ccccc3C2C(=O)NCc2ccccc2OC)cc1 (centres undefined)	14	35*	52*	17
COC(=O)c1ccc(NC(=O)CSc2cn(CC(=O)N3CCOCC3)c3ccccc23)cc1	2	1	0	3
O=C1C(NS(=O)(=O)Cc2ccccc2F)CCN1c1ccccc1 (centres undefined)	13	12	9	8
O=C(Cn1c(-c2nc(-c3cccc(F)c3)no2)cccc1=O)NCc1ccco1	23	40*	-36	25
COc1ccc(-c2c(C)c(C(=O)c3ccco3)n3ccc4cc(OC)c(OC)cc4c23)cc1OC	-28	21	-103	-23
CCn1c(=O)c2cc(OC)c(OC)cc2n(CC(=O)c2ccc(OC)c(OC)c2)c1=O	5	11	47*	22
O=C(CNc1nc(Nc2ccccc2)nc(Nc2ccccc2)n1)Nc1ccccc1F	21	44*	22	9
c1ccc(COC2C[C@@H]3CN(Cc4nccs4)C[C@@H]3C2)cc1 (some centres undefined)	13	6	7	12
COc1cccc(NC(=O)Cn2c3ncccc3c(=O)n2-c2ccc(C)cc2)c1	4	-10	-1	5
SMILES	USP28 block	USP17 inh	USP30 inh	OTUD3 block
CC(C)=CCC/C(C)=C/COc1ccc(/C=C2\C(=O)N(O)[C@@H](C)C(=O)N2O)cc1	47*	4	33*	6
CN1C(=O)COc2cc(-c3noc(C(=O)NCCc4ccccc4)n3)ccc21	13	9	15	10
Cc1nnc(Sc2cc(C(=O)NCCN3CCCC3)c3ccccc3n2)s1	-9	52*	-12	-7
CC(=O)N1CCCc2cc(S(=O)(=O)NCc3ccc(F)cc3)ccc21	5	0	9	6
CCc1nc(-c2cccc(NC(=O)C3CC(=O)N(c4ccc(C)c(C)c4)C3)c2)no1 (centres undefined)	27	60*	60*	27
CC(=O)Nc1cc(-c2ccoc2)cn2c(-c3cnn(C)c3)cnc12	-99	-94	-468	-97
O=[N+]([O-])c1ccc(NCc2ccc(-c3cccs3)s2)nc1	65*	16	-15	-10
CN(C)C(=O)NC1CC2(CCN(C(=O)c3cccc4[nH]ccc34)CC2)Oc2ccccc21 (centres undefined)	-7	-16	-5	-11
COc1ccc(-c2cc3c(=O)n(CC(=O)Nc4ccc(Cl)cc4)ccn3n2)cc1	11	19	19	15
COc1cccc(O[C@@H]2C[C@@H](NC(=O)c3cocn3)[C@H](O)[C@H]2O)c1	0	-1	0	0
COc1ccc(CCNc2nc(C)c(CC(=O)O)s2)cc1OC	3	-55	-30	5
Cc1ccc2[nH]c(=O)c(CN(Cc3ccco3)S(=O)(=O)c3ccccc3)cc2c1	-6	.	-91	-5
CC(C)(C)C(=O)CSc1nnc(C2COc3ccccc3O2)n1-c1ccc2c(c1)OCCO2 (centres undefined)	3	-49	14	3
O=C1CCSc2ccc(Cl)cc2N1Cc1ccc(Cl)cc1	42*	13	30	17
CN1C(=O)COc2cc(-c3noc(C(=O)NC4CCCCC4)n3)ccc21	12	26	31*	13
Cc1ccc(-c2c[n+](CC(=O)N(c3ccccc3)C(C)C)c3n2CCC3)cc1	17	-10	-14	11
O=C(OCC(=O)N1CCC(Cc2ccccc2)CC1)c1ccc(N2CCCC2=O)cc1	43*	4	9	3
Clc1ccc(OCc2nc(-c3ccn4cnnc4c3)no2)cc1	45*	14	-99	-91
COc1ccc(-c2nc(SCC(=O)Nc3ccc(C(C)=O)cc3)n[nH]2)cc1	-1	54*	-1	-2
COc1ccc(CCNC(=O)CCn2c(=O)c3ccccc3n(Cc3ccccc3C#N)c2=O)cc1OC	2	3	15	0
O=C(Cc1ccc(Cl)cc1)Nc1ccc2nn(-c3ccc(F)cc3)nc2c1	.	45*	.	-9
CN1C(=O)Cc2cc(S(=O)(=O)N3CCC(c4ccncc4)CC3)ccc21	-12	39*	22	-16
COc1ccc(C(CNC(=O)c2cc(-c3ccc(Cl)cc3)on2)N2CCOCC2)cc1 (centres undefined)	4	.	29	13
O=C(Nc1ccccc1)N1CCN2C[C@@H](CO)[C@H](c3ccccc3)[C@H]2C1	4	5	0	7
O=C(NCC1CC1)C1CCN(c2cnc(N3CCCCCC3)nc2)CC1	.	-27	.	0
c1ccc(C2NCCN=C2NC2CCCCC2)cc1 (centres undefined)	0	4	-3	4
Cc1ccc(-c2nc3nc(C)cc(N4CCC(C)CC4)n3n2)cc1	.	56*	.	1
O=C(CS(=O)(=O)c1ccc(F)cc1)Nc1ccc(-c2nc3ccccc3s2)c(O)c1	1	37*	-9	14
